This assay concerns the target T1, CRBN, Q96SW2.
T1 chain: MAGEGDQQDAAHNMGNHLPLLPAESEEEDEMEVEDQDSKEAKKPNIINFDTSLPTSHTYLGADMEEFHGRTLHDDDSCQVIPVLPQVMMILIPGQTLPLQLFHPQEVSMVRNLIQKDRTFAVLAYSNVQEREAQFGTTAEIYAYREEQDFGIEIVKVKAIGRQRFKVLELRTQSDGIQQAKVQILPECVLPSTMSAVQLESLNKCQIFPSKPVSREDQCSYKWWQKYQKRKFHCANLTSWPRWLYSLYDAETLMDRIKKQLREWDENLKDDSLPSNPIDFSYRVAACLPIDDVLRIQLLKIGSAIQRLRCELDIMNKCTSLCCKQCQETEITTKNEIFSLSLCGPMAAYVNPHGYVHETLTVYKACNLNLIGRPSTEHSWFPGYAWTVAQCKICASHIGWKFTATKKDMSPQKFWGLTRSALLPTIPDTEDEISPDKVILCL
The assay can be described thus: log2 fold change of degron read counts, EGFP-low vs EGFP+ sorted cells (limma voom), compound-induced degradation; higher = more compound-induced degradation of the degron-EGFP fusion; degrons are variants of IKZF1/3 zinc finger 2; compound dose not given here. As to conditions: Jurkat, 18 h.

Setting [1] is: compound: compound 19 (5-tert-butyl-thalidomide).
Setting [2] is: compound: compound 22 (5-morpholino-thalidomide).
The mark [3] stands for this setting: compound: compound 33 (diphenyl IMiD analogue).

Whole data set: some 8,300 sequences, median “log2 fold change of degron read counts, EGFP-low vs EGFP+ sorted cells (limma voom), compound-induced degradation” near -1.1, cut for the highest 2% near 3.2. The full list was thinned out, with the highest values kept by preference.
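Further: pooled lentiviral library of zinc finger degron-EGFP fusions in mCherry-positive Jurkat cells, FACS-sorted after compound exposure, with degron abundance counted by next-generation sequencing.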

As to FICDICGATFTQKGNLLRHIKL [46F_47I_49D_50I_52G_53A_54T_55F_67L_, Q9UKT9], the “log2 fold change of degron read counts” value runs as follows: under setting [1], -1.39; under setting [2], 0.332; under setting [3], 0.735; (compound: thalidomide) -0.113.
In the same order, the values of FKCEQCGAPFTQKGNLLRHIKL [46F_47K_49E_50Q_52G_53A_54P_55F_67L_, Q9UKT9] are -1.28, -2.18, -2.55 and -1.19.
In the same order, the values of FVCNICGACFTQKGNLLRHIKL [46F_47V_49N_50I_52G_53A_54C_55F_67L_, Q9UKT9] are -1.18, 0.539, 1.63 and 1.37.
For the sequence FFCNQCGRTFTQKGNLLRHIKL [46F_47F_49N_50Q_52G_53R_54T_55F_67L_, Q9UKT9], the “log2 fold change of degron read counts” value runs as follows: under setting [1], -2.31; under setting [2], -2.17; under setting [3], -2.54; (compound: thalidomide) -2.59.
As for FCCSVCGHKFTQKGNLLRHIKL [46F_47C_49S_50V_52G_53H_54K_55F_67L_, Q9UKT9], the “log2 fold change of degron read counts” value was -2 under setting [1], -2.26 under setting [2], -2.77 under setting [3] and -2.04 (compound: thalidomide).
For FWCEICGHIFTQKGNLLRHIKL [46F_47W_49E_50I_52G_53H_54I_55F_67L_, Q9UKT9], the “log2 fold change of degron read counts” value is -0.453 under setting [1], -0.795 under setting [2], -0.246 under setting [3] and -0.951 (compound: thalidomide).
On the same counts, the results for FICEICGRIFTQKGNLLRHIKL [46F_47I_49E_50I_52G_53R_54I_55F_67L_, Q9UKT9] are -1.03, -1.63, 0.139 and -0.162.
Take FLCEICGRAFTQKGNLLRHIKL [46F_47L_49E_50I_52G_53R_54A_55F_67L_, Q9UKT9]: the “log2 fold change of degron read counts” value reads like this: under setting [1], -1.9; under setting [2], -2.56; under setting [3], -1.36; (compound: thalidomide) -1.22.
With LRCEICGFICTQKGNLLRHIKL [46L_47R_49E_50I_52G_53F_54I_55C_67L_, Q9UKT9], the “log2 fold change of degron read counts” value runs as follows: under setting [1], -0.547; under setting [2], -1.4; under setting [3], 0.271; (compound: thalidomide) 0.795.
With FVCEICGRRFTQKGNLLRHIKL [46F_47V_49E_50I_52G_53R_54R_55F_67L_, Q9UKT9], the “log2 fold change of degron read counts” value by setting is: under setting [1], -1.38; under setting [2], -0.295; under setting [3], -0.924; (compound: thalidomide) 1.44.
As for LWCPICGFICTQKGNLLRHIKL [46L_47W_49P_50I_52G_53F_54I_55C_67L_, Q9UKT9], the “log2 fold change of degron read counts” value by setting is: under setting [1], 2.27; under setting [2], 2.7; under setting [3], 2.35; (compound: thalidomide) 1.24.
For FNCEQCGAQFTQKGNLLRHIKL [46F_47N_49E_50Q_52G_53A_54Q_55F_67L_, Q9UKT9], the “log2 fold change of degron read counts” value under setting [1] is -1.51, the “log2 fold change of degron read counts” value under setting [2] was -2.31, the “log2 fold change of degron read counts” value under setting [3] was -2.13 and the “log2 fold change of degron read counts” value (compound: thalidomide) was -2.22.
On the same counts, the results for LTCNQCGFMCTQKGNLLRHIKL [46L_47T_49N_50Q_52G_53F_54M_55C_67L_, Q9UKT9] are -2.05, -1.99, -2.04 and -1.23.
For the sequence FFCNQCGAKFTQKGNLLRHIKL [46F_47F_49N_50Q_52G_53A_54K_55F_67L_, Q9UKT9], the “log2 fold change of degron read counts” value under setting [1] is -0.805, the “log2 fold change of degron read counts” value under setting [2] was -0.929, the “log2 fold change of degron read counts” value under setting [3] is -1.59 and the “log2 fold change of degron read counts” value (compound: thalidomide) was -1.91.
In the same order, the values of FDCNVCGAPFTQKGNLLRHIKL [46F_47D_49N_50V_52G_53A_54P_55F_67L_, Q9UKT9] are -1.08, -1.02, -1.22 and -0.873.
On to LMCEICGFRCTQKGNLLRHIKL [46L_47M_49E_50I_52G_53F_54R_55C_67L_, Q9UKT9], for which the “log2 fold change of degron read counts” value by setting is: under setting [1], 0.992; under setting [2], 0.81; under setting [3], 2.15; (compound: thalidomide) 2.41.
In the same order, the values of LHCEICGFRCTQKGNLLRHIKL [46L_47H_49E_50I_52G_53F_54R_55C_67L_, Q9UKT9] are 2.71, 2.4, 1.3 and 1.88.
For LCCEICGFRCTQKGNLLRHIKL [46L_47C_49E_50I_52G_53F_54R_55C_67L_, Q9UKT9], the “log2 fold change of degron read counts” value by setting is: under setting [1], 2.36; under setting [2], 2.33; under setting [3], 1.37; (compound: thalidomide) 2.65.
On the same counts, the results for LWCEICGFRCTQKGNLLRHIKL [46L_47W_49E_50I_52G_53F_54R_55C_67L_, Q9UKT9] are 3.39, 3.5, 2.48 and 1.8.
On to LTCEICGFRCTQKGNLLRHIKL [46L_47T_49E_50I_52G_53F_54R_55C_67L_, Q9UKT9], for which the “log2 fold change of degron read counts” value under setting [1] amounted to 1.66, the “log2 fold change of degron read counts” value under setting [2] was found to be 2.1, the “log2 fold change of degron read counts” value under setting [3] came out at 1.15 and the “log2 fold change of degron read counts” value (compound: thalidomide) amounted to 2.73.
In the same order, the values of LVCEICGFRCTQKGNLLRHIKL [46L_47V_49E_50I_52G_53F_54R_55C_67L_, Q9UKT9] are 2.5, 2.55, 1.39 and 3.28.
In the same order, the values of LDCEICGFRCTQKGNLLRHIKL [46L_47D_49E_50I_52G_53F_54R_55C_67L_, Q9UKT9] are 0.949, -0.499, -0.616 and 0.426.
As for LACEICGFRCTQKGNLLRHIKL [46L_47A_49E_50I_52G_53F_54R_55C_67L_, Q9UKT9], the “log2 fold change of degron read counts” value by setting is: under setting [1], 3.5; under setting [2], 2.79; under setting [3], 0.159; (compound: thalidomide) 1.41.
As for LGCEICGFRCTQKGNLLRHIKL [46L_47G_49E_50I_52G_53F_54R_55C_67L_, Q9UKT9], the “log2 fold change of degron read counts” value reads like this: under setting [1], 2.14; under setting [2], 1.52; under setting [3], -0.383; (compound: thalidomide) 0.468.
Take LYCEICGFRCTQKGNLLRHIKL [46L_47Y_49E_50I_52G_53F_54R_55C_67L_, Q9UKT9]: the “log2 fold change of degron read counts” value is, setting by setting: under setting [1], 3.55; under setting [2], 3.9; under setting [3], 2.17; (compound: thalidomide) 1.9.
LNCEICGFRCTQKGNLLRHIKL [46L_47N_49E_50I_52G_53F_54R_55C_67L_, Q9UKT9]: the “log2 fold change of degron read counts” value under setting [1] is 1.31, the “log2 fold change of degron read counts” value under setting [2] was found to be 0.0636, the “log2 fold change of degron read counts” value under setting [3] is -0.877 and the “log2 fold change of degron read counts” value (compound: thalidomide) is 0.378.
On the same counts, the results for LSCEICGFRCTQKGNLLRHIKL [46L_47S_49E_50I_52G_53F_54R_55C_67L_, Q9UKT9] are 2.82, 2.76, 0.517 and 1.83.

Values taken from the supplement of paper PMC12645437, “Orthogonal IMiD-Degron Pairs Induce Selective Protein Degradation in Cells” (ACS Chemical Biology, 2025).
